Only some compounds are listed: those with a hit (about 3.7% of all), similar ones and a draw of the others.
HTT aggregate: reduces HttQ103-GFP aggregates in PC12 cells | PC12 HttQ103-GFP aggregates, Acumen cytometry, 40 h | Potency, µM (series often up to 46.1 µM), inactives show at the top dose activity change, negative = inhibition, most hits filed as inhibitors | actives 1.1% (n = 220,000) | AID 1688; further: on the % scale 0 is the no-effect control and ±100 the full control effect; nearly all actives have a fitted effect of over 60% in size
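Compounds (qHTS titration) were added to PC12 cells expressing an ecdysone-driven HTT exon 1 Q103–GFP fusion after induction with 100 nM tebufenozide. Aggregate formation was measured as GFP objects in cell lysates.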
Tau fluor cs: counter-screen for tau fibril formation inhibitors | tau K18 P301L Alexa594 fluorescence, heparin fibrillization | AID 1463 | Potency, µM (series often up to 57.7 µM), without a hit: top-dose activity change, negative = decrease | actives 0.93% (n = 280,000); further: on the % scale 0 is the no-effect control and ±100 the full control effect; nearly all actives have a fitted effect of over 55% in size
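Human K18 P301L tau (15 uM unlabeled plus 0.24 uM Alexa 594-labeled, final) in 100 mM sodium acetate pH 7 was mixed with compound and 20 uM heparin and incubated 6 hr at 37 C.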
Tau fibril ThT: blocks human tau fibril formation measured by thioflavin T; P10636; recombinant tau K18 P301L, heparin-induced fibrillization, ThT fluorescence; Potency, µM (doses to about 57.4 µM), inactives show top-dose activity, negative = inhibition, most hits filed as inhibitors; actives 2.1% (n = 270,000); AID 1460; further: on the % scale 0 is the no-effect control and ±100 the full control effect; nearly all actives have a fitted effect of over 55% in size
Target sequence (P10636 561-689 P618L limits assumed): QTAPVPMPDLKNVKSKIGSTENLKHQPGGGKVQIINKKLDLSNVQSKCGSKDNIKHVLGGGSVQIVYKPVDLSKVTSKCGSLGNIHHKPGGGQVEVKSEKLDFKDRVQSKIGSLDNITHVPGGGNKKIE
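Using a mix of unlabeled (15 uM) and Alexa 594-labeled (0.24 uM) tau K18 P301L, heparin-triggered fibrillization over 6 hr at 37 C was scored by ThT fluorescence.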
Tau FP inhib: blocks human tau fibril formation measured by polarization; actives 0.39% (n = 280,000); K18 P301L tau heparin fibrillization, Alexa594 FP, 6 h; AID 1468; P10636; Potency, µM (top dose mostly 57.7 µM), for inactives: at the highest dose activity, negative = inhibition, actives largely listed as inhibitors; further: on the % scale 0 is the no-effect control and ±100 the full control effect; nearly all actives have a fitted effect of over 55% in size
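FP of Alexa 594-tau after heparin (20 uM) induction. Substrate: human K18 P301L, 15 uM unlabeled, 0.24 uM labeled. Buffer 100 mM sodium acetate pH 7. 6 hr, 37 C.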
HTT cytoprotect: cytoprotection in Huntington HTT-Q103 PC12 cell model; Potency, µM (top dose mostly 56.4 µM), for the others: cytoprotection (ATP increase), usual class: activators; actives 0.14% (n = 230,000); PC12 HTT-Q103 induced, cytoprotection, ATP luminescence, 40 h; AID 1471; further: % of control where 0% means no effect; nearly all actives have a fitted effect of over 45% in size
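Stable PC12 Q103-GFP cells in serum-supplemented, phenol red-free DMEM; induction by tebufenozide at 100 nM final; compound dose series; cell viability quantified luminescently from ATP.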
An asterisk follows results filed as active; ? = inconclusive; / = no result given; [ ] = remark or other dose. The call rests on the fitted dose curve; in most records, active means well fitted curve in the direction sought with a large enough effect; inconclusive means small, poorly fitted or top-dose-only effect, or another doubt; inactive means no such curve, though single readings can be large; an effect the other way counts as inactive or inconclusive. Potency means the concentration at half of the fitted maximal effect.

SMILES	HTT aggregate	Tau fluor cs	Tau fibril ThT	Tau FP inhib	HTT cytoprotect
CC(C(=O)N1CCN(C2c3ccccc3-c3ccccc32)CC1)N1C(=O)c2ccccc2C1=O (stereo not given)	4.7%	-14.7%	-14.7%	0.7%	5.8%[10 µM]
Cc1cc(C)cc(Nc2cc(C(=O)NCCCN(Cc3ccccc3)C(C)C)c3ccccc3n2)c1	/	2.82µM*[quencher]	-15.7%	?	/
Cc1ccc(NC(=O)C2CCCN2S(=O)(=O)c2cccc3cccnc23)cc1C (stereo not given)	/	-20.7%	?	-2.3%	/
COc1cccc(NC(=O)CC(C)S(=O)(=O)c2ccc3c(c2)NC(=O)CO3)c1 (stereo not given)	/	6.1%	6.6%	2.2%	/
NCCNC(=S)S	/	/	/	/	11.2%[10 µM]
CC(=O)Nc1ccc(S(=O)(=O)NC2=C(N3CCN(Cc4ccccc4)CC3)C(=O)c3ccccc3C2=O)cc1	-7.0%	14.1µM*[quencher]	15.8µM*	-9.5%	-81.8%
CC(C)(C)c1ccc(C(=O)Nc2cccc([N+](=O)[O-])c2)cc1	4.6%	7.94µM*[quencher]	?	?	/
CNc1ccccc(C(=O)/C=C/c2ccccc2OC)c1=O	?	?	15.8µM*	?	/
CNC(=O)[C@@H]1O[C@@H](n2cnc3c(NCc4ccc(N)cc4)ncnc32)[C@@H](O)[C@H]1O	/	/	/	/	-2.4%[1.9 µM]
CCC1CO/C(=C(\C(Cl)=C(Cl)Cl)[N+](=O)[O-])N1 (stereo not given)	2.5%	-18.8%	35.5µM*	?	-16.8%
Nc1nc2ccccc2[nH]1	/	/	/	/	11.2%
Cc1c(N/N=C(\C#N)C(=O)c2ccccc2)c(=O)n(-c2ccccc2)n1C	-14.2%	-19.7%	?	-2.8%	-8.5%[1.9 µM]
COC(=O)c1cccc(NC(=S)Nc2ccccc2Cl)c1	4.4%[9.22 µM]	-7.3%	/	-11.6%	8.8%[10 µM]
CCn1c(C(=O)N2CCCC(C(=O)N3CCN(c4ccccc4)CC3)C2)cc2sccc21 (stereo not given)	/	-26.1%	?	2.5%	/
CCN1CCN(C2=CC3=CC(=C(C#N)C#N)CCC3CC2)CC1 (stereo not given)	2.82µM*	-24.6%	?	-3.2%	/
O=S(=O)(Nc1ncccn1)c1ccc(NS(=O)(=O)c2cc(Cl)ccc2Cl)cc1	-16.7%	-4.1%	-6.0%	-0.5%	-33.1%
CCOc1ccc(OCC)c(Nc2ccc3cc(S(=O)(=O)N4CCCC4)ccc3n2)c1	/	?	-5.8%	?	/
CCN(CC)S(=O)(=O)c1ccc(N/N=C(\C)c2ccc3c(c2)OCO3)c([N+](=O)[O-])c1	-4.7%	-20.7%	-9.9%	3.1%	29.0%[0.074 µM]
Cc1ccccc1NC1=C/C(=N\S(=O)(=O)c2cccs2)c2ccccc2C1=O	1.41µM*	?	8.91µM*	-10.7%	-111.4%
C=CC1=C2C=C(C3CC3)N(CCCOC(C)C)C=C2C(=O)C(C)(OC(=O)c2ccco2)C1=O (stereo not given)	/	-4.9%[11.6 µM]	-12.3%[11.5 µM]	-4.0%[11.6 µM]	-24.1%[10 µM]
Cc1nn2c(=O)cc(COC(=O)c3ccc(NC(=O)CCc4ccccc4)cc3)nc2s1	/	5.4%	1.3%	0.8%	/
CC(C)c1ccc2occ(CC(=O)Nc3cccc(C(F)(F)F)c3)c2c1	/	?	-4.0%	17.8µM*	/
CCN1C(=O)c2ccccc2Sc2ccc(NC(=O)Nc3ccccc3OC)cc21	/	?	7.4%	?	/
CCN(Cc1ccccc1)C(=O)CS(=O)(=O)c1ccccc1	-8.7%	6.2%	7.2%	-0.6%	?
CC(CC(=O)O)(CC(=O)O)c1ccccc1	/	/	/	/	-18.5%[10 µM]
SMILES	HTT aggregate	Tau fluor cs	Tau fibril ThT	Tau FP inhib	HTT cytoprotect
Cc1cccc(-c2nc(SCC(=O)Nc3ccc4c(c3)OCCO4)c(-c3ccccc3)[nH]2)c1	/	8.91µM*[quencher]	-13.8%	2.0%	/
COc1ccc(/C=N/NC(=S)Nc2ccccc2[N+](=O)[O-])cc1O	-22.8%	15.8µM*[quencher]	4.47µM*	-4.8%	16.6%[10 µM]
CC(C)=CCC/C(C)=C/CO/N=C1/C[C@@H](O)[C@@H](O)[C@@H]2[C@H]3C(=O)N(c4ccc(F)cc4F)C(=O)[C@@H]3CC[C@H]12	/	-6.3%[11.6 µM]	-0.2%[11.5 µM]	-14.0%[11.6 µM]	-10.7%[10 µM]
CC(=O)N[C@@H]1CONC1=O	/	/	/	/	-8.8%[10 µM]
COc1ccc(N2C(=O)[C@H]3[C@@H](C2=O)C2c4ccccc4C=NN2[C@H]3C(=O)C(C)(C)C)cc1 (stereo not given in full)	-13.7%[9.22 µM]	-20.1%	/	12.2%	11.5%[10 µM]
CCCCn1cnc2c(SC)ncnc21	/	/	/	/	-0.7%[10 µM]
COc1ccc(N)c2c1C(=O)c1ccccc1C2=O	-12.9%	-25.0%	15.8µM*	?	24.6%[10 µM]
CCOC(=O)c1c(C)oc2c1c1c(c3ccccc32)OCN(Cc2cccnc2)C1	12.0%	?	17.8µM*	?	-17.1%
CCN(CC)c1ccc(/C=N/NC(=O)c2ccoc2C)cc1	-7.4%[9.22 µM]	?	10µM*	-2.7%	-17.0%[10 µM]
N#C/C(=C1/C(=O)Nc2ccc(Br)cc21)c1ccccn1	5.7%	-21.3%	28.2µM*	?	?
O=C1CCCC2[C@@H]3CCC[N@+]4([O-])CCC[C@H](CN12)C34 (stereo not given in full)	/	-4.8%	-7.0%	?	-24.9%
CC1=CC(C)(C)NC(=S)N1c1cccc2cc(S(=O)(=O)O)ccc12	-9.3%[9.22 µM]	-28.8%	31.6µM*	?	-0.3%[10 µM]
N#C/C(=C\c1ccc(O)c(O)c1)C(=O)Nc1ccccc1	/	?	12.6µM*	12.8%	-17.0%
COC(=O)[C@H]1[C@H]2C[C@@H]3c4[nH]c5cc(OC)ccc5c4CCN3C[C@H]2C[C@@H](OC(=O)c2ccc(N)cc2)[C@@H]1OC	-8.6%[9.22 µM]	?	14.1µM*	-4.2%	3.3%[10 µM]
Cc1ccc(CNC(=O)c2c(-c3ccc(Br)cc3)noc2C)o1	/	-8.7%	-2.9%	3.8%	/
CCOC(=O)N1CCC(NC(=O)C2CCCN(Cc3nc(-c4cccc(Cl)c4)oc3C)C2)CC1 (stereo not given)	7.94µM*	-1.0%	-11.2%	8.0%	-20.2%
O=[N+]([O-])c1ccc([C@@H](Nc2ccccc2)c2ccc3cccnc3c2O)cc1	/	/	/	/	-5.1%[10 µM]
COCCn1nc2cc(C(=O)NCc3cc(C(F)(F)F)cc(C(F)(F)F)c3)ccc2c1OC	23.8%	1.2%	6.4%	3.3%	0.708µM*
N[C@H](C(=O)O)C1C(C(=O)O)C1C(=O)O (stereo not given in full)	/	3.5%	8.0%	-0.7%	-43.0%
CCOc1ccc(NC(=O)c2c(NC(=O)c3ccccc3Br)sc3c2CCC(C)C3)cc1 (stereo not given)	/	-22.7%	14.1µM*	?	/
CCOC(=O)C1=C(Cc2ccc(F)cc2)C(=O)c2ccccc2C1=O	-0.8%[9.22 µM]	?	10µM*	15.8µM*	-27.9%
CC1CC(C)CN(S(=O)(=O)c2ccc(C(=O)NCCCn3ccnc3)cc2)C1 (stereo not given)	7.94µM*	-4.0%	4.6%	4.9%	-125.1%
O=C(O)C1=C/C(=C(/c2ccccc2)c2cc(C(=O)O)c(O)c3ccccc23)c2ccccc2C1=O	/	/	/	/	-8.7%[10 µM]
CCc1ccccc1NC(=O)C1CCN(c2nn3c(=O)cc(C)nc3s2)CC1	/	-5.7%	?	-8.3%	/
COc1cc(CNc2ccc(O)cc2)cc(Br)c1OCc1ccccc1F	11.3%	12.6µM*[quencher]	25.1µM*	?	-36.5%[10 µM]
CN(C)CCn1c(CO)nc2c1c(=O)n(C)c(=O)n2C	/	/	/	/	-12.1%[10 µM]
COC(=O)C1=C(C)NC(=O)/C1=C\c1cc(C)n(-c2ccc(F)cc2)c1C	-23.2%	?	15.8µM*	1.4%	-53.2%
Cc1cc2ccccc2n1-c1ccc(C(=O)N2CCC(C(=O)NCc3ccc(Cl)cc3)CC2)s1	/	-4.0%	-13.6%	9.9%	/
